These results are taken from PubChem BioAssay AID493240 (Broad Institute, 2011).

Out of some 1,300 compounds screened, about 270 (21%) were called active. Only a sample is shown. Potency and affinity values are given separately. Values without a mark were called inactive. No rule for the calls is given here.

A short description of this assay: SK-MEL-5 parental cell viability loss, dose response, orthogonal assay for MITF inhibitor project, CellTiter-Glo, cherry-picked, set 3 (AID 493240). Particulars: SK-MEL-5 viability, ATP luminescence (CellTiter-Glo), 24 h; series mostly up to 35 µM; activity change, negative = viability loss: at the top concentration.
For the compound `CC1(C)CC(=O)C=C(NC2=CC3OC(c4ccccc4)OCC3OC2=O)C1` (stereo not drawn), the “activity change, negative = viability loss” value was -23.8%.
Consider `O=[N+]([O-])/C=C\c1ccc(N2CCCC2)c(F)c1`, for which the “activity change, negative = viability loss” value is -39.5%.
On to `O=C(NCc1cccs1)c1nc2c(nnn2Cc2ccccc2Cl)c(=O)[nH]1`, for which the “activity change, negative = viability loss” value was -3%.
`COc1ccc(C2C(C#N)=C(N)Oc3c2oc(CO)cc3=O)cc1` (stereo not drawn): the “activity change, negative = viability loss” value was -0.975%.
Consider `O=C(O)c1ccc(N/N=C/c2ccc3nccnc3c2)cc1`, for which the “activity change, negative = viability loss” value is -41.5%.
To `COc1cc([N+](=O)[O-])cc(/C=N/NC(=O)c2ccc(NC(=O)c3ccc(C)cc3)cc2)c1O` belongs -2.58%; to `CCN1CCN(c2ccc(S(=O)(=O)N3CCOCC3)cc2NC(=O)/C=C/c2ccc([N+](=O)[O-])cc2)CC1`, -52.7%.
To `CCN1CCN(c2ccc(S(=O)(=O)N3CCCCC3)cc2NC(=O)/C=C/c2ccc([N+](=O)[O-])cc2)CC1` belongs -90%.
In the case of `O=C(NC1CCCC(C(F)(F)F)C1)c1ccc([N+](=O)[O-])o1` (stereo not drawn), the “activity change, negative = viability loss” value is -26.7%.
To `COc1cccc(-c2ccc3c(N)c(C(=O)NC4CC4)sc3n2)c1` belongs 4.82%; to `CC(Oc1cccc(Br)c1)C(=O)NNC(=O)c1ccccn1` (stereo not drawn), -39.2%.
As for `C/C(=N\NC(=O)C(c1ccccc1)c1ccccc1)c1ccccn1`, the “activity change, negative = viability loss” value is -43.6%.
In the case of `CC1CCN(c2ccc(NC(=O)c3cccnc3)cc2)CC1`, the “activity change, negative = viability loss” value was -3.45%.
Consider `COC(=O)c1ccc(/C=N/Nc2nc(C)c(C)s2)cc1`, for which the “activity change, negative = viability loss” value was -5.59%.
Under `CS/C(N)=N/N=C/c1ccc2c(c1)OCO2` stands -6.57%; under `COc1cc(CN2CCC(C(N)=O)CC2)ccc1OCc1ccccc1`, -13.3%.
Turning to `COc1cc2c(cc1OC)C(C)N(S(=O)(=O)c1cnc(Cl)c(Cl)c1)CC2` (stereo not drawn), the “activity change, negative = viability loss” value was -14.2%.
For `CCOc1ccc(N/C=C/C(=O)c2ccc(OC)c(OC)c2)cc1`, the “activity change, negative = viability loss” value is -2.16%.
For `N/C(=N\OC(=O)c1ccc(Cl)cc1Cl)c1ccncc1`, the “activity change, negative = viability loss” value is 3.52%.
To `O=C1CN(c2ccccc2)C(=S)N1C(=O)c1ccccc1` belongs -0.936%; to `O=C1C=CC(=C(c2ccc(O)cc2)c2ccc(O)cc2)C=C1`, -65.4%; to `COC(=O)CCS(=O)(=O)c1nc(-c2ccccc2)cc(C(F)(F)F)n1`, -90.5%.
To `COc1ccccc1-c1cc(C(F)(F)F)nc(S(C)(=O)=O)n1` belongs -87.5%; to `N=C1C(c2nc3ccccc3[nH]2)=C(O)CN1C1CCCCC1`, 0.386%.
To `Cc1ccc(C(=O)Nc2ccccc2Cl)cc1` belongs -19.9%; to `Cc1cc(C(=O)CCl)c(C)n1CCc1ccc(F)cc1`, -36.8%; to `Cc1ccc2nc(NC(=O)CSCC(=O)OCC(=O)c3ccccc3)sc2c1`, 3.83%.
Turning to `CCCCN=C(C)c1c(O)c2ccccc2oc1=O`, the “activity change, negative = viability loss” value is 10%.
Take `COc1ccc(NC(=O)NC(=O)c2ccccc2)cc1`: the “activity change, negative = viability loss” value is 5.71%.
Under `Cc1oc(=O)c(NC(=O)c2ccccc2)cc1C(=O)c1ccccc1` stands -13.9%.
To `O=C(Nc1ccc(Cl)cc1)Nc1cccc(C(=O)O)c1` belongs -12.4%.
Take `Cc1ccc(NC(=O)c2ccccc2)cc1`: the “activity change, negative = viability loss” value was -7.34%.
Consider `COc1ccc(COC(=O)c2cc([N+](=O)[O-])ccc2N2CCOCC2)cc1F`, for which the “activity change, negative = viability loss” value was 6.58%.
Consider `CN(C)c1ccc(/C=C/c2cccc[n+]2[O-])cc1`, for which the “activity change, negative = viability loss” value is -16.4%.
To `Cc1ccc(NC(=O)Cc2noc3ccccc23)cc1` belongs -4.59%; to `CC(=NNc1nc2ccccc2o1)c1cc2ccccc2cn1`, -10.6%; to `COC(=O)c1ccc(COc2ccc3c(c2)CCC3)o1`, -0.066%.
To `Fc1ccc(-c2nnc(-c3ccc(F)cc3)o2)cc1` belongs -15.4%; to `COc1cccc(-c2nnc3sc(-c4cccs4)nn23)c1`, 3.21%; to `Nc1ncnc(Sc2ncccn2)c1[N+](=O)[O-]`, -18%.
Under `O=C(CSc1ccccn1)c1ccc2c(c1)OCO2` stands 5.91%; under `O=C(CCl)N1CCN(S(=O)(=O)c2ccc3c(c2)CCC3)CC1`, -30.6%; under `O=C(Nc1nc(-c2ccccn2)cs1)c1ccc([N+](=O)[O-])o1`, -8.07%.
Regarding `N#C/C(=C(/O)CCl)c1nc2ccccc2[nH]1`, the “activity change, negative = viability loss” value is -8.54%.
Turning to `C/C(=C\c1ccccc1)C(=O)Nc1ccc(Cl)cn1`, the “activity change, negative = viability loss” value was 2.07%.
Under `COc1cc(SC)ccc1C(=O)NCCOc1ccccc1Cl` stands -10.2%; under `CCn1c(=O)c(C(=O)NCc2ccccc2Cl)c(O)c2ccccc21`, -7.51%; under `COCCNC(=O)c1cc2sc3ccccc3c2s1`, -2.65%.
`O=c1nc(N/N=C/c2ccccn2)cn[nH]1`: the “activity change, negative = viability loss” value was -12.3%.
Under `O=C(CCl)N(c1ccccc1)c1c[nH]c2ccccc12` stands -12.6%; under `Cc1ccc(NC(=O)Nc2ccccc2)nc1`, -8.06%; under `FC(F)(F)c1cc(CCN2CCNC[C@@H]2Cc2ccccc2)cc(C(F)(F)F)c1`, -36.9%.
On to `CCSc1ccccc1C(=O)n1nnc2ccccc21`, for which the “activity change, negative = viability loss” value is -14.9%.
To `Cc1cc(C(=O)COc2cccnc2[N+](=O)[O-])c(C)n1-c1ccccc1` belongs -5.32%; to `Cc1cc(C)c2ccc(N)nc2c1O`, -18.6%; to `Cc1cc(C(F)(F)F)c2c(N)c(C(=O)Nc3cc(C)on3)sc2n1`, -11.3%.
For `O=C(Cn1cnc2c(oc3ccccc32)c1=O)c1ccccc1`, the “activity change, negative = viability loss” value was -8.3%.
Under `Cc1nc(C)c(C(=O)N/N=C/c2cc(Br)ccc2O)s1` stands -19.8%; under `CCCCNc1nc(=S)n(-c2ccccc2)c(C)c1C(C)=O`, -8.68%.
On to `COCCn1c(C)cc(C(=O)COC(=O)c2ccccc2Br)c1C`, for which the “activity change, negative = viability loss” value is 1.32%.
For the compound `CCC(=O)NCCc1nc2cc(NC(=O)c3cccc([N+](=O)[O-])c3)ccc2n1C`, the “activity change, negative = viability loss” value is 0.147%.
Under `Cc1ccc(/C=N/Nc2ccc(C(=O)O)cc2)s1` stands -11.2%; under `CC(C)(C)c1ccc(/C=N/Nc2ccc(C(=O)O)cc2)cc1`, -0.109%; under `COc1cccc(CNc2nc3ccccc3n2C)c1O`, -11.7%.
Regarding `CC(=O)N(c1nnc(-c2cccc(C)c2)s1)C1CCCC1`, the “activity change, negative = viability loss” value was -0.421%.
To `CCOC(=O)c1ccc2nc(C)c(CCC(C)=O)c(Cl)c2c1` belongs -10.8%; to `O=S(=O)(c1ccc(Cl)cc1)N1CCN(Cc2ccc(O)c3ncccc23)CC1`, -16.5%; to `CCCOCc1ccc(O)c2ncccc12`, -39.2%.
To `O=C(CSC(=S)N1CCCCC1)c1c(F)cccc1F` belongs -8.79%; to `c1ccc(Cc2cc(-c3ccccc3)on2)cc1`, 0.069%.
To `COc1cc2c(c(OC)c1OC)-c1ccc(OC)c(=O)cc1C(NC(C)=O)CC2` (stereo not drawn) belongs -10.5%.
For the compound `CCN1c2ccccc2NC2C1C(C(C)=O)C(=O)N2c1ccc(Cl)cc1` (stereo not drawn), the “activity change, negative = viability loss” value was -27.8%.
In the case of `COc1cnc(-c2ccccn2)nc1NC(C)C`, the “activity change, negative = viability loss” value is -48.6%.
Under `N#CCSc1nc2ccccc2c2nc3ccccc3n12` stands -26.7%.
For the compound `Cc1ccc(SCc2cn3cc(Cl)ccc3n2)cc1`, the “activity change, negative = viability loss” value is -2.16%.
Consider `CC(=O)Nc1ccc(S(=O)(=O)N2CCn3cccc3C2C)cc1` (stereo not drawn), for which the “activity change, negative = viability loss” value was -15.5%.
Under `CN1CCN(C2=C(NS(=O)(=O)c3cccs3)C(=O)c3ccccc3C2=O)CC1` stands -45.7%; under `Cc1cc(C(=O)Nc2ccc([N+](=O)[O-])cn2)cs1`, 1.28%; under `CCOC(=O)c1cc2sccc2n1CC(=O)N1c2ccccc2CC1C` (stereo not drawn), -48.5%.
Under `O=C(Nc1ccc2c(c1)OCCO2)c1cccc(Cl)c1Cl` stands 6.72%; under `O=C(c1nnsc1S(=O)(=O)c1ccc(Cl)cc1)N1CCOCC1`, -10.9%; under `CC(C)(CO)NC(=O)c1ccc2nc(Cc3cccc(Cl)c3)oc2c1`, 8.31%.
Turning to `COc1ccc2cc3cc(C(=O)NCCc4ccc(OC)c(OC)c4)oc3nc2c1`, the “activity change, negative = viability loss” value was -23.3%.
To `Cc1ccccc1C(=O)O/N=C(\N)c1ccc([N+](=O)[O-])cc1` belongs -4.23%; to `Nc1ccc(-c2ncc(-c3ccccc3)o2)cc1`, -2.92%.
Consider `CCOC(=O)CSC1=NC(=O)/C(=C\c2ccc(OC(C)=O)cc2)S1`, for which the “activity change, negative = viability loss” value was -10.5%.
`CCOC(=O)CSC1=NC(=O)/C(=C\c2ccc(Cl)cc2)S1`: the “activity change, negative = viability loss” value is -52.8%.
To `CC(Oc1ccccc1)C(=O)Nc1nc(-c2ccccn2)cs1` (stereo not drawn) belongs -18.7%; to `CC(C)(C)C1CCC(OC(=O)CN2CCCCC2)CC1` (stereo not drawn), -11.8%; to `CC(O)CNC(=O)C1CCN(Cc2ccc(OCc3ccccc3)cc2)CC1` (stereo not drawn), -5.93%.
To `Cc1cc(C(=O)CN2C(=O)c3ccccc3S2(=O)=O)c(C)n1-c1ccccc1` belongs -9.62%; to `O=C(N/N=C\c1cc(Br)ccc1O)c1ccc(S(=O)(=O)N2CCCCC2)cc1`, -30.4%; to `COC(=O)[C@@H](C)NC(=O)c1ccc2oc(CCc3ccccc3)nc2c1`, 2.14%.
Regarding `O=C(Nc1nc2ccccc2s1)c1ccccc1[N+](=O)[O-]`, the “activity change, negative = viability loss” value is -11.7%.
Take `Cc1nc2nc(C)c(NS(=O)(=O)c3ccc4c(c3)CCCC4)c(=O)n2[nH]1`: the “activity change, negative = viability loss” value was 3.77%.
Under `COc1ccc(/C=C2\SC(=O)N(CCCC(=O)Nc3cc(Cl)ccc3C(=O)O)C2=O)cc1` stands -7.19%; under `CC(C)c1ccc(CNc2ncccn2)cc1`, 4.61%; under `COC(=O)c1ccc(/C=C(\C#N)C(=O)NC(C)c2ccccc2)cc1` (stereo not drawn), -23.5%.
Turning to `Clc1ccc(-c2nc(-c3ccncc3)no2)c(Cl)c1`, the “activity change, negative = viability loss” value is 6.89%.
Consider `Cc1ccc(C2CC(C(F)(F)F)n3nc(C(=O)NCc4c(C)nn(C)c4C)c(Cl)c3N2)cc1` (stereo not drawn), for which the “activity change, negative = viability loss” value was -39.3%.
Take `Cc1nn(-c2ccccc2Cl)c(Cl)c1/C=N/Nc1cccc(C(=O)O)c1`: the “activity change, negative = viability loss” value was -8.47%.
Turning to `O=C(Nc1ccc(OC(F)(F)F)cc1)c1[nH]ncc1[N+](=O)[O-]`, the “activity change, negative = viability loss” value was 6.68%.
In the case of `C=CCNC(=O)Cn1nnc(-c2ccc(-c3ccc(OC)cc3)cc2)n1`, the “activity change, negative = viability loss” value is -0.141%.
On to `C=CCOc1ccc(/C=C2\SC(=S)N(CCC(=O)O)C2=O)cc1`, for which the “activity change, negative = viability loss” value was 13.3%.
Consider `CCc1nc2oc3ccccc3c(=O)c2cc1C(=O)OC`, for which the “activity change, negative = viability loss” value is -4.67%.
On to `COc1ccc(S(=O)(=O)N2CCCCC2)cc1NC(=O)c1ccc([N+](=O)[O-])o1`, for which the “activity change, negative = viability loss” value was -35.1%.
Under `CCCCOC(=O)c1[nH]c(C)c(C(=O)OC)c1C` stands -15.2%; under `Oc1ccc(CNc2ccccc2F)c2cccnc12`, -40.5%; under `O=C(Cn1ncc(Cl)c(Cl)c1=O)c1ccc(Cl)cc1`, -28.3%.
Under `Nc1nnnn1/N=C/C(Br)=C/c1ccccc1` stands -14.9%; under `Cc1ccsc1C(=O)OCC(=O)Nc1sccc1C(N)=O`, -4.08%.
Regarding `CN(C)c1nc(C=C(C#N)C#N)c(Cl)n1-c1ccc(F)cc1`, the “activity change, negative = viability loss” value was -72.3%.
`COc1ccc(/C=N/Nc2ccccn2)cc1OC`: the “activity change, negative = viability loss” value is 3.77%.
Turning to `COc1ccc(-c2cc(-c3ccccc3O)[nH]n2)cc1OC`, the “activity change, negative = viability loss” value is 5.33%.
Regarding `CCCCNC(=O)Nc1ccc(C2SCCS2)cc1`, the “activity change, negative = viability loss” value is -12.7%.
Consider `CN(C)Cc1c(O)ccc2c1O/C(=C\C=C\c1ccccc1)C2=O`, for which the “activity change, negative = viability loss” value is 6.11%.
Regarding `O=C(/C=C/c1cccc([N+](=O)[O-])c1)n1cnc2ccccc21`, the “activity change, negative = viability loss” value is 23.4%.
Under `Cc1nc2ccccn2c1C(=O)/C=C/c1cccc([N+](=O)[O-])c1` stands 13.3%.
